This is an account of results in PubChem BioAssay AID1578 (Sanford-Burnham Center for Chemical Genomics, 2009).

“And” between values parts separate entries of the source, which are not always exact repeats. Identical values can stand only once. Among all 290,000 compounds or so, about 3,000 (1%) were called active. Only a selection was taken, and actives are over-represented in it overall. Unmarked numbers belong to inactive results. Rule as the data show it: active = inhibition mostly above about 36% (no sharp cut-off); inactive = mostly below about 34%.

The nature of the assay: inhibition of NOD1-driven NF-kB reporter – cell-based, luminescence, uHTS, primary screen (AID 1578).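 Also: HEK-293T reporter cells stimulated with the NOD1 agonist gamma-tri-DAP.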 To be noted: NOD1-driven NF-kB luciferase reporter cells, at 4 µM, stronger effect = higher value. On the technique in general: In a reporter assay the amount or activity of a reporter protein is the signal.
By inhibition is commonly meant the change of the read-out against control, counted positive when it falls. On to `NC(=O)c1ccc(Oc2ccc(Cl)cc2)c([N+](=O)[O-])c1`, for which the inhibition is 2.7%.
The figure for `CC(C)C(=O)Nc1ccc(Cl)cc1-c1nc2ccccc2[nH]c1=O` is 34.6%; for `COc1ccc(CCNC(=O)C2CC(=O)N(C3CCCCCCC3)C2)cc1OC` (stereo not drawn) it is -23.8%.
For `O=C(NNC(=O)c1cc(Br)ccc1Cl)c1csc(N2CCOCC2)n1`, the inhibition was -14.6%.
The figure for `CC[n+]1c(/C=C/c2ccc(N(C)C)cc2)ccc2ccccc21` is 0.8%; for `O=c1c2ccccc2cnn1CCOc1ccccc1` it is 67.1% (active); for `Cn1c(N)c(C(=O)Nc2c(Cl)cccc2Cl)sc1=S` it is -11.3%.
The figure for `O=C(Cc1ccc(Cl)cc1Cl)Nc1cccc(S(=O)(=O)Nc2ccccc2F)c1` is -7.5%; for `COc1ccc(S(=O)(=O)Cc2ccc(C(=O)NCc3ccc(C)cc3)o2)cc1` it is -23.8%.
For `Nn1cc(-c2ccccc2)nc1SCC(=O)NCC1CCCO1` (stereo not drawn) the value was -25.8%; for `C=CCNC(=O)c1ccc2c(=O)n(CCCN3CCCC3=O)c(=S)[nH]c2c1`, -17.5%.
Consider `CC(C)(C)C1=NN(c2ccc([N+](=O)[O-])cc2)C(c2ccccc2)C1` (stereo not drawn), for which the inhibition was -37.3%.
The figure for `CCC(C)NC(=O)c1ccc2nc(Cc3ccc(OC)cc3)oc2c1` (stereo not drawn) is -14.9%.
The figure for `CC(C)Oc1cccc(C(=O)C2CCCN(Cc3cnn(C(C)C)c3)C2)c1` (stereo not drawn) is -18.3%; for `Oc1cccc(Nc2ncnc3ccccc23)c1` it is 56% (active); for `O=C(/C=C/c1ccc(F)cc1)NC(=S)Nc1ccccc1C(=O)NC1CCCCC1` it is 12.3%.
The figure for `CC(/C=C/c1ccccc1)=N/NC(=O)CNC(=O)c1ccc2c(c1)OCO2` is 5.3%; for `Cc1ccc(-c2nc(C=Nc3ccccc3)c(O)o2)cc1` it is -33.7%; for `O=C(O)c1ccc(Nc2nc3c(s2)CCCC3)cc1` it is 69.2% (active).
For the compound `CN(C)S(=O)(=O)c1cccc(C(=O)Nc2ccccc2)c1`, the inhibition is -30.7%.
The figure for `CCOC(=O)N1CCN(c2cc(=O)n(Cc3ccc(F)cc3)c(=O)[nH]2)CC1` is -37.3%; for `Cc1ccc(Sc2nnc(Cc3ccccc3)c3ccccc23)cc1` it is 70% (active).
For `C/C(=N\NC(=O)C1CC1)c1ccc(C(C)(C)C)cc1` the value was -39.6%; for `Cc1ccc2nc3sc(C(=O)Nc4ccc(N5CCOCC5)cc4)c(N)c3cc2c1`, -21.9%; for `O=C(Oc1ccc2ccc(=O)oc2c1)c1ccc([N+](=O)[O-])cc1`, -9.4%.
For the compound `Cc1ccc(OCC(=O)Nc2ccc(N3CCN(C(=O)c4ccco4)CC3)cc2)cc1C`, the inhibition was -9.9%.
With `CCCCn1c(SCC(=O)Nc2nnc(C)s2)nc2c1c(=O)n(C)c(=O)n2C`, the inhibition was 6.2%.
In the case of `CN(C(=O)c1ccccc1C(=O)OCC(=O)NC(=O)NC(C)(C)C)C1CCCCC1`, the inhibition was -11.4%.
As for `Nc1cc(-c2cccc(Br)c2)nn1Cc1ccccc1`, the inhibition was -9.7%.
The figure for `CC(C)CC(=O)NC(C)C(c1cccs1)N1CCOCC1` (stereo not drawn) is -10.9%; for `O=C(CSc1nnc(-c2cccnc2)n1Cc1ccco1)Nc1cccc(O)c1` it is -18.5%.
For `Cn1c(=O)c2c(nc(Oc3ccccc3)n2C)n(C)c1=O` the value was 9.4% and -13.9%.
For `O=C(Nc1ccc(S(=O)(=O)Nc2nccs2)cc1)c1ccc(N2C(=O)c3ccccc3C2=O)cc1` the value was -25.2%; for `Cc1cccc(NC(=O)Nc2cccc(C#N)c2)n1`, -17.2%.
As to `COc1ccc(OC)c(Nc2nc(NCc3ccco3)nc(N)c2[N+](=O)[O-])c1`, the inhibition was -6.4%.
`CCCCN1CC(=O)N2Cc3[nH]c4ccccc4c3C[C@H]2C1=O`: the inhibition is -2.4%.
For `O=C(c1cc2ccccc2oc1=O)N(Cc1ccc2c(c1)OCO2)Cc1ccco1` the value was -2.2%; for `O=C(N/N=C/c1ccc(N2CCOCC2)cc1)c1ccccc1OCCOc1ccccc1`, 58.8% (active).
In the case of `O=C(Nc1ccccc1)C1C2CCC3C(CCC21)C3(Cl)Cl` (stereo not drawn), the inhibition was -42.4%.
For `Cc1cc(C)c(OCCCCn2cnc3ccccc3c2=O)c(C)c1` the value was 12.5%; for `CC1CC(C)(C)Nc2ccc(OC(=O)c3ccco3)cc21` (stereo not drawn), 44.8%; for `Cc1cc(C)c(C)c(S(=O)(=O)N2CCCCC2C(=O)O)c1C` (stereo not drawn), 0.3%.
The figure for `CC(=O)Nc1ccc(NC(=O)CSc2nc(N)c(NC(=O)c3ccco3)c(=O)[nH]2)cc1` is -35.9%; for `Cc1cc(Cl)ccc1C(=O)C1CCCN(C(=O)c2cscn2)C1` (stereo not drawn) it is -13.1%.
The figure for `CC(C)(C)n1nnnc1C(c1ccc(F)cc1)N(Cc1ccc(F)cc1)Cc1ccco1` (stereo not drawn) is -2.1%; for `COc1cccc(-c2ccc(NC(=O)C3CCCN(CCCn4cccn4)C3)cc2)c1` (stereo not drawn) it is -32.8%.
For the compound `Cc1ccc(Cn2nnc3c(=O)n(Cc4cccc(C)c4)cnc32)cc1`, the inhibition is 3.6%.
For `COc1ccc(N)c2c1C(=O)c1ccccc1C2=O` the value was -34.4%.
The figure for `Cn1ncc2c(O/N=C(\N)c3ccc(C(F)(F)F)cc3)ncnc21` is -5.2%; for `COc1ccc(Cl)cc1NC(=S)NCCc1c[nH]c2ccccc12` it is -12.7%.
Take `O=C(NCCCN1CCN(c2ccccc2F)CC1)C1CC(=O)N(C2CCCC2)C1` (stereo not drawn): the inhibition was 14.3%.
For `CCOC(=O)CNC(=O)CSc1ncnc2c1cnn2Cc1ccccc1` the value was 55.8% (active).
For `CN(C(=O)CCl)C1CCCc2ccccc21` (stereo not drawn) the value was 55.5% (active); for `O=C(Nc1ccc(S(=O)(=O)N2CCCC2)cc1)c1ccc(CN2CCOCC2)cc1`, 44.6%; for `Cc1cc(C)n(C(=O)CCCCCCCC(=O)n2nc(C)cc2C)n1`, -26.9%.
The figure for `COc1ccc(OC)c(NC(=O)c2cc(-c3cc(C)ccc3O)n[nH]2)c1` is 3.5%; for `CCCNC(=O)C/C(C)=N/NC(=O)COc1ccc(C)cc1Br` it is 83.4% (active); for `COc1ccc(Nc2cc(NCCCO)c([N+](=O)[O-])c3nonc23)cc1` it is 4.8%.
On to `O=C1CC(N(CCc2ccccc2)C(=S)Nc2ccccc2)C(=O)N1c1ccc(Br)cc1` (stereo not drawn), for which the inhibition is -50%.
The figure for `COc1ccc(-n2nc(C(=O)NCC(=O)N3CCCC(C)C3)c3ccccc3c2=O)cc1Cl` (stereo not drawn) is -22.7%.
On to `O=C(Cc1ccccc1)N/N=C/c1cc(Br)cs1`, for which the inhibition was 1.2%.
For `CCc1ccc(N(CC(=O)N2CCN(Cc3ccccc3)CC2)S(C)(=O)=O)cc1` the value was -32.3%.
As to `COc1cc(/C=C2/SC(=S)N(CC(=O)NC(C)(C)C)C2=O)cc(OC)c1OC`, the inhibition was 2.3%.
